{
  "source": "PubChem BioAssay AID743279",
  "about": "(National Center for Advancing Translational Sciences (NCATS), 2014)",
  "note": "Hit rate of the full screen: of about 360,000 compounds, about 17,000 (4.7%) were called active. Another 5% or so got no clear call; they are omitted. What follows is part of a selection rich in actives, with near analogues and random picks from the rest. Values without a mark were called inactive. No stated cut-off is given here; in the data, active means activity change below about -50%; inconclusive means mostly about -30% to -49%; inactive means weaker than that.",
  "data": [
    {"assay": "qHTS for Inhibitors of Inflammasome Signaling: IL-1-beta AlphaLISA Primary Screen", "conditions": "THP-1 LPS/ATP IL-1B secretion, 16 h; at 57.5 µM, active compounds read low", "method_in_brief": "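THP-1 cells pretreated 1 hr with compounds (up to 57.5 uM final), then stimulated with LPS (250 ng/mL final) plus ATP (1.25 mM final); secreted IL-1B measured by AlphaLISA after 16 hr, decreased signal indicating inhibition.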", "values": [
      {"compound": "COc1ccc2c(c1)C(=O)CC(c1ccccc1)O2", "note": "(stereo not drawn); further: on the % scale 0 is the no-effect control and ±100 the full control effect", "activity change": "-12.1%"},
      {"compound": "COc1ccc(C(=O)C(OP(=O)(OC)OC)c2ccccc2OC)cc1", "note": "(stereo not drawn)", "activity change": "0%"},
      {"compound": "Cc1ccc(CNC(=O)CCNC(=O)Cn2ccc3ccccc3c2=O)cc1", "activity change": "-21.6%"},
      {"compound": "CN(/N=C/c1ccccc1)C(=S)c1ccccc1", "activity change": "1.93%"},
      {"compound": "O=C(Cn1cc(C(F)(F)F)ccc1=O)N/N=C/c1ccc(Cl)cc1Cl", "activity change": "0%"},
      {"compound": "Cc1cccc(-n2ncc(C#N)c2-n2cccc2)c1", "activity change": "28.7%"},
      {"compound": "O=C(Cc1ccc(Br)cc1)NCCc1ccccc1", "activity change": "-1.81%"},
      {"compound": "CCCCn1c(CCCNC(=O)CC)nc2ccccc21", "activity change": "36.3%"},
      {"compound": "CC(C)CC(CO)N1CCN(C(=O)c2ccc(Cl)cc2Cl)CCC1=O", "note": "(stereo not drawn)", "activity change": "4.74%"},
      {"compound": "CCC(C)N(C(=O)CSc1nnnn1-c1ccccc1OC)C1CCS(=O)(=O)C1", "note": "(stereo not drawn)", "activity change": "-14.9%"},
      {"compound": "CCOC(=O)CSc1nncc2ccc(OC)c(OC)c12", "activity change": "-8.55%"},
      {"compound": "COc1ccc(CN2C[C@H]3CON(C)[C@H]3C[C@H]2c2ccc(-c3cccc(F)c3)cc2)cc1", "activity change": "11.4%"},
      {"compound": "O=S(=O)(Nc1ccc2[nH]ncc2c1)c1ccccc1Cl", "activity change": "-6.19%"},
      {"compound": "COc1cccc(-c2cc3nc4c(c(N5CCC6(CC5)OCCO6)n3n2)CCCC4)c1", "activity change": "-96.1% (active)"},
      {"compound": "Cc1nn(C(C)C(=O)NCCC2=CCCCC2)c(=O)c2nn(-c3ccccc3)c(C)c12", "note": "(stereo not drawn)", "activity change": "14.5%"},
      {"compound": "COc1ccc(/C=N/NC(=O)CNC(=O)c2ccc(S(=O)(=O)N3CCCC3)cc2)c(OC)c1", "activity change": "16.6%"},
      {"compound": "CNS(=O)(=O)c1ccc(NC(=O)Nc2ccc3c(c2)OCO3)cc1", "activity change": "-52.3% (active)"},
      {"compound": "Cc1ccc(C)c(S(=O)(=O)N2CCN(c3ncnc4sccc34)CC2)c1", "activity change": "-53.3% (active)"},
      {"compound": "COc1ccccc1C(=O)Nc1ccc(NC(=O)c2ccco2)c(C)c1", "activity change": "-55.2% (active)"},
      {"compound": "Cc1ccc(N2C(=O)SC(N(CC(=O)O)c3ccc(C)cc3)C2=O)cc1", "note": "(stereo not drawn)", "activity change": "18.1%"},
      {"compound": "COc1ccc(NC2CC(=O)N(C)C2=O)cc1", "note": "(stereo not drawn)", "activity change": "19.6%"},
      {"compound": "CN1CCN(CCNC(=O)Nc2ccccc2[N+](=O)[O-])CC1", "activity change": "-9.61%"},
      {"compound": "CCOc1ccc(CCNC(=O)CSc2cc(=O)n(C)c3ccc(Cl)cc23)cc1OCC", "activity change": "15.4%"},
      {"compound": "CC(C)CN1CCC1(C)C(=O)Nc1ccc(OC(F)F)cc1", "note": "(stereo not drawn)", "activity change": "14.2%"},
      {"compound": "CCO/N=C(/C)c1c(O)cc(-c2ccccc2)n(-c2ccccc2)c1=O", "activity change": "17.3%"},
      {"compound": "CN(c1ccccc1)S(=O)(=O)c1ccc(C(=O)NCc2cccnc2)cc1", "activity change": "12%"},
      {"compound": "C#CCOCCOCCOCCNc1nc(N2CCN(C(=O)CCCCCCCCCCNC(=O)[C@H](CCCCN)n3cc(C)nn3)CC2)nc(N2CCN(C(=O)CCCCCCCCCCNC(=O)[C@H](CO)n3cc(CCCSC)nn3)CC2)n1", "activity change": "-81.7% (active)"},
      {"compound": "CC(C)C1CCN(C(=O)C2CCC(=O)N(C3CCCCCC3)C2)CC1", "note": "(stereo not drawn)", "activity change": "-3.63%"},
      {"compound": "CC1=C[C@H]2Cc3cc(C)cc(C)c3S(=O)(=O)[C@@H]2C=C1", "activity change": "-1.95%"},
      {"compound": "CCCCNCCS(=O)(=O)NCc1ccccc1", "activity change": "24.2%"},
      {"compound": "CCCCCCC(=O)Nc1nc(C)c(-c2csc(Nc3cccc(OC)c3)n2)s1", "activity change": "-17.4%"},
      {"compound": "O=C(c1ccc(C(F)(F)F)cc1)N1CCC(=O)N([C@H](COCc2ccccc2)Cc2ccccc2)CC1", "activity change": "-29.6%"},
      {"compound": "Cc1cnc(NC(=O)C2CCCC2)s1", "activity change": "-15.9%"},
      {"compound": "CCN(C(=O)CSc1ncnc2c1cnn2-c1ccccc1)C1CCS(=O)(=O)C1", "note": "(stereo not drawn)", "activity change": "-60.6% (active)"},
      {"compound": "CSc1ncnc2c1ncn2CCCNCc1cccs1", "activity change": "19.3%"},
      {"compound": "O=C(Cc1ccc([N+](=O)[O-])cc1)NCCS(=O)(=O)N1CCN(c2ccccc2)CC1", "activity change": "16.3%"},
      {"compound": "CC(=O)C12CC(C)=C(C)CC1CC1C3CCC4=CC(=O)CCC4(C)C3CCC12C", "note": "(stereo not drawn)", "activity change": "-14.2%"},
      {"compound": "O=C(NCc1ccccc1)c1cccc(NC(=O)C2CCCCC2)c1", "activity change": "-13.6%"},
      {"compound": "c1ccc(Cc2ccc(OCCn3ccnc3)cc2)cc1", "activity change": "-57.5% (active)"},
      {"compound": "COc1ccc(CN(C)C(=O)c2cc(-c3ccc(C)cc3C)nc3ccccc23)c(OC)c1OC", "activity change": "-84.9% (active)"},
      {"compound": "OCCN1CCN(c2nnc(-c3ccccc3)c3ccccc23)CC1", "activity change": "23.6%"},
      {"compound": "O=C(NCCOc1ccccc1)c1ccccc1F", "activity change": "-17.7%"},
      {"compound": "Cc1ccc2nc(SCC(=O)NC3CCCC3)[nH]c2c1", "activity change": "-11.8%"},
      {"compound": "COc1ccc2sc(-c3ccccc3OC)c(-c3ccc(OCCN4CCCC4)cc3)c2c1", "activity change": "-51% (active)"},
      {"compound": "CCn1ccnc1CN(C)C(=O)c1cc(COc2ccc(Cl)cc2OC)on1", "activity change": "-11%"},
      {"compound": "COc1cc(OC)c(C(=O)NNC(=O)c2ccccc2-n2cccc2)cc1OC", "activity change": "3.76%"},
      {"compound": "Cc1c(C(=O)NCc2ccc(C#N)cc2)sc(=O)n1Cc1ccc(C(=O)N(C)C)cc1", "activity change": "-7.66%"},
      {"compound": "CC1(C(=O)NS(=O)(=O)c2ccccc2)CCN1C(=O)Cc1ccc(-c2ccccc2)cc1", "note": "(stereo not drawn)", "activity change": "-14.7%"},
      {"compound": "CC1CCc2[nH]c3ccc(C(=O)N(C)CC(=O)Nc4cccc(F)c4)cc3c2C1", "note": "(stereo not drawn)", "activity change": "-74.7% (active)"},
      {"compound": "COc1ccc(CCNC(=O)COc2cc(C)cc3oc(=O)c(C)c(C)c23)cc1OC", "activity change": "-1.44%"},
      {"compound": "C=CCn1c2ccccc2c2nnc(SC(CC)C(=O)Nc3nc(C)c(C(=O)OCC)s3)nc21", "note": "(stereo not drawn)", "activity change": "-24.9%"},
      {"compound": "COc1cccc(C(=O)Nc2ccc(N3CCN(C(=O)c4ccco4)CC3)cc2)c1", "activity change": "-73.8% (active)"},
      {"compound": "Cc1nccn1-c1ccc(NC(=O)[C@H]2O[C@@H](n3cnc4c(N)ncnc43)[C@H](O)[C@@H]2O)cc1", "activity change": "-25.6%"},
      {"compound": "C/C(=N/NC(=O)CC(=O)N/N=C(\\C)c1ccc([N+](=O)[O-])cc1)c1ccc([N+](=O)[O-])cc1", "activity change": "26.9%"},
      {"compound": "Cc1cc(C)nc(SCC(=O)N(C)C)n1", "activity change": "0%"},
      {"compound": "CCCCNC(=O)C(C)N(CCN(C)C)C(=O)CCCCCN1C(=O)NC(c2ccc(Cl)cc2)C(C(=O)OCc2ccccc2)=C1C", "note": "(stereo not drawn)", "activity change": "-52.2% (active)"},
      {"compound": "COc1cc(/C=C2/C(=O)ON=C2C)ccc1OCc1ccccc1F", "activity change": "-99.7% (active)"},
      {"compound": "CC12CCC(=O)N1C(C(=O)Nc1ccc(F)c(F)c1F)CS2", "note": "(stereo not drawn)", "activity change": "6.07%"}
    ]}
  ]
}
